# Results: paper PMC4336329 (PLoS ONE, 2015)
# The campaign covered roughly 310,000 compounds. About 14,000 (4.5%) showed an effect of 50% or more. The effect is printed as a negative number. The full list was thinned out, with strong results kept by preference. *1 amine or outer side, *2 acyl side, *3 side chain or, on linkers, in order; H or OH if unused. Where a SMILES comes first, the peptide text is derived from it. Bridges are numbered along the chain shown (N, C = ends). [ ]: non-standard residue; d: D form. ξ: configuration not given here. hSer(Ph(2-I,4-NO2,6-CO)) = O=C([C@H](CCOc1c(I)cc([N+](=O)[O-])cc1C(=O)[*:3])N[*:1])[*:2]; ξD = NC(CC(=O)O)C(=O)O
# Target: human ether-à-go-go-related gene (hERG) potassium channel (human, UniProt Q12809)
# Sequence (Q12809 whole entry, looked up): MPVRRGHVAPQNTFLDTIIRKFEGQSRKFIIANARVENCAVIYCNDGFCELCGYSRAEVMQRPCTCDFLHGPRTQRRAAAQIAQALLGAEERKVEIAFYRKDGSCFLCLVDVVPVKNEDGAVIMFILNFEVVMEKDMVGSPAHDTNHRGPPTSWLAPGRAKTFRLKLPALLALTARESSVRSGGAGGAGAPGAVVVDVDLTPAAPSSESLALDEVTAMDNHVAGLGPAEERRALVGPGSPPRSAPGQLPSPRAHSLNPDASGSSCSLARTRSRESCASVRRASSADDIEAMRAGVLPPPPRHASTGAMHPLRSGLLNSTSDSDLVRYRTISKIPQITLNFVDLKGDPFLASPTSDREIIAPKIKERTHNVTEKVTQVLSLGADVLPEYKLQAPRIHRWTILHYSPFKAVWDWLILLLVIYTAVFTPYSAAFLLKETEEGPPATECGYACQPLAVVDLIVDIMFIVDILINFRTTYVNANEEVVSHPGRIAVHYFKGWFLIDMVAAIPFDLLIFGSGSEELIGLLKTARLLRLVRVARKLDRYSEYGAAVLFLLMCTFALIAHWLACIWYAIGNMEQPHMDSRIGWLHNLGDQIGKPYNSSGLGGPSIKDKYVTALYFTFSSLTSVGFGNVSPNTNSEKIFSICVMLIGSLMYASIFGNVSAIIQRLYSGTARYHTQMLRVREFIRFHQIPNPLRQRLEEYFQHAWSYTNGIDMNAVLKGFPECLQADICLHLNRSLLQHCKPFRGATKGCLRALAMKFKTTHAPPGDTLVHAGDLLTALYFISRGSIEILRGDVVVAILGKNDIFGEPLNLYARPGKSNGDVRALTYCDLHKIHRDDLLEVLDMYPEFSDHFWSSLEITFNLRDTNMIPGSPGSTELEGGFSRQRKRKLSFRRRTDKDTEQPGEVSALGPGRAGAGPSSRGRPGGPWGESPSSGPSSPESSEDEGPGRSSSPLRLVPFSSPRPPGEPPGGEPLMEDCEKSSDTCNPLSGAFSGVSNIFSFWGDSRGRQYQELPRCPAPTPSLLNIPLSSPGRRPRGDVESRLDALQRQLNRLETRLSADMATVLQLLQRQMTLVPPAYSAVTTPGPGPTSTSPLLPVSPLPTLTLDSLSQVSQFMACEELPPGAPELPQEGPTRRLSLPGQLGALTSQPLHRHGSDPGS
# Assay: primary screen, population patch clamp on CHO cells stably expressing hERG; higher = less effect of the substance
# 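Also: peak tail current of the secondary pulse compared with the same well before compound.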
row,Compound,"hERG current change (%, negative = inhibition) at 10uM"
1,COc1ccc(C(=O)CSc2nnc(CN3CCCCC3)n2-c2ccc(F)cc2)cc1OC,6.33%
2,O=C(c1ccccc1)N1N=C(c2ccc(F)cc2)CC1(O)C(F)(F)F (stereo not shown),-5.31%
3,O=C(Nc1ccc(-c2nnc3n2CCCCC3)cc1)c1ccco1,5.26%
4,COc1ccc2c(Cl)c(-c3nnc(SCC(=O)c4ccccc4)n3C)sc2c1,8.28%
5,Cc1ccc(SC(C)c2nc(-c3cccnc3)no2)cc1 (stereo not shown),-30.5%
6,Cc1cc(NS(=O)(=O)c2cccc([N+](=O)[O-])c2)no1,28.8%
7,N[C@@]12CCc3nonc3[C@]1(O)CC(c1ccccc1)=[N+]2[O-],-0.645%
8,COc1ccc(/C=N/NC(=O)CN(c2ccc(OC)cc2)S(=O)(=O)c2ccccc2)cc1,-7.15%
9,O=S(=O)(NCC1CCCO1)c1ccc(S(=O)(=O)N(Cc2ccc(F)cc2)C2CCCCC2)cc1 (stereo not shown),-2.39%
10,Cc1cc(C(F)F)nn1CC(=O)NC1CCCC1,1.56%
11,O=C(N/N=C/c1cccnc1)c1cc(Br)ccc1O,30.5%
12,Cc1ccc(C)c2c(SC(C)C(=O)NCc3ccco3)nc(-c3ccccc3)nc12 (stereo not shown),-64.7%
13,O=[N+]([O-])c1cccc(-c2ccc(C(=S)N3CCN(c4ccc(F)cc4)CC3)o2)c1,2.61%
14,CCOc1ccc2c(c1)sc(N)[n+]2Cc1cc(C)cc2cccnc12.[Br-],-74.9%
15,CCN(CC)C(=O)c1cc2c(=O)n3cccc(C)c3nc2s1,15.5%
16,COc1cc2nc(CN(CCC(C)C)Cc3nc4cc(OC)c(OC)cc4c(=O)[nH]3)[nH]c(=O)c2cc1OC,-2.68%
17,CC(=O)c1cn(-c2ccc(Cl)cc2)c(=O)n(Cc2ccc(F)cc2)c1=O,1.04%
18,CS(=O)(=O)N1CCN(c2ccc(NC(=O)c3ccc(-c4ccc(Cl)cc4)o3)cc2)CC1,-10.6%
19,Cc1ccccc1OCC(=O)OCC(=O)Nc1ccc(N2CCOCC2)cc1,9.51%
20,CN(C)CC(c1ccccc1)c1ccccc1.Cl,5.32%
21,CCCC(=O)Nc1c(-c2ccccc2)c(=O)c(C)nn1-c1ccccc1,10.3%
22,O=C(CSc1nnc(-c2cccnc2)n1Cc1ccco1)c1ccc(Br)cc1,-63.8%

row,Compound,"hERG current change (%, negative = inhibition) at 10uM"
1,CCN(C(=O)COC(=O)C1CCN(S(=O)(=O)c2ccc(C)c(C)c2)CC1)C1CCS(=O)(=O)C1 (stereo not shown),-7.82%
2,O=C(NCCc1ccc(Cl)cc1)C1CCCN1C(=O)Nc1ccccc1 (stereo not shown),-11.5%
3,COc1ccccc1N1CCN(C(=O)CCc2nnc3ccc(N4CCCC4)nn23)CC1,-34.1%
4,C[C@]12CC[C@H](O)C[C@H]1CC[C@@H]1C2CC[C@]2(C)[C@@H](C3=CC(=O)OC3)[C@@H](O)C[C@]12O (stereo partly shown),21.1%
5,Cc1nc2ccccc2n1/N=C/c1ccc([N+](=O)[O-])o1,-58.9%
6,CCOc1ccc(N2CC(C(=O)N3CCCCCC3)CC2=O)cc1 (stereo not shown),-7.34%
7,CCOc1cc(CN2CCCC(N3CCN(c4ccc(F)cc4)CC3)C2)ccc1OC (stereo not shown),-62.7%
8,CC(C)CCN1CCN(Cc2cnc(-c3ccccc3)s2)CC1CCO (stereo not shown),-56.6%
9,Cc1ccc(CN2CCC(c3cc(-c4ccc(Cl)cc4)n[nH]3)CC2)cc1,-78.8%
10,Brc1ccc2ncnc(NCc3ccco3)c2c1,-39.5%
11,CCCCCCCCCCOC(=O)Cn1c(COc2ccc(C)cc2)[n+](C)c2ccccc21.[Cl-],-74.9%
12,CC(=O)N1CCN(c2ccc(NC(=O)c3ccc4ccccc4c3)cc2)CC1,-7.05%
13,Clc1ccc2c(c1)C(c1ccccc1Cl)=NCc1nncn1-2,-4.37%
14,CCOc1ccc(/C=N/NC(=O)CN2CCCCCCC2)cc1,-63%
15,CCOC(=O)C1=C(C)N(C)C(=S)NC1c1ccc(Cl)cc1 (stereo not shown),-21.5%
16,COC(=O)c1cc([N+](=O)[O-])ccc1N1CCN(Cc2ccccc2)CC1,-72.2%
17,O=C(c1cccc(C(F)(F)F)c1)N1CCN(CCc2ccccc2)CC1,-47.8%
18,O=C(NC1CCCCC1)N1CCN(c2ccccc2)CC1,-0.0694%
19,CS(=O)(=O)NNC(=O)c1cc2cc3ccccc3nc2s1,9.84%
20,COc1cccc(NC(=O)CN(C)CC(=O)c2c(N)n(Cc3ccccc3)c(=O)n(C)c2=O)c1,-8.12%
21,CCC(=O)Nc1ccc(NC(=O)c2cccc3ccccc23)cc1,23.9%
22,O=C(C1CCCN(S(=O)(=O)c2ccc(Br)cc2)C1)N1CCN(Cc2ccccc2)CC1 (stereo not shown),-55.1%

row,Compound,"hERG current change (%, negative = inhibition) at 10uM"
1,COc1cccc(NC(=O)C(c2ccccc2)N2CCN(CC(=O)N3CCOCC3)CC2)c1 (stereo not shown),-36.8%
2,Clc1ccc(C[n+]2cc(-c3ccc(Cl)cc3)n3c2CCC3)cc1.[Cl-],-61.9%
3,CC(NC(=O)c1ccccc1C(=O)O)c1ccc(-n2ccnc2)cc1 (stereo not shown),16%
4,Nc1nc(CSc2ncccn2)nc(Nc2ccccc2)n1,1.55%
5,Cc1onc(-c2ccccc2)c1C(=O)N1CCN(S(=O)(=O)c2ccccc2Br)CC1,-1.99%
6,Clc1ccc2c(c1)C(c1ccccc1Cl)=NCc1nnc(Br)n1-2.c1ccccc1,-6.61%
7,COc1ccc(C2=NS(=O)(=O)N(C)C(C(=O)Nc3ccc(OC)c(OC)c3)=C2)cc1,-11.9%
8,CCNc1nc(NC(C)C)nc(Nn2cnnc2)n1,9.05%
9,O=S(=O)(N1CCCCC1)N1CCN(c2ccc(F)cc2)CC1,-35.9%
10,C/C(=N\NC(N)=O)c1ccc(-n2ccnc2)cc1,10.9%
11,COc1cccc(CN2CC=C(c3ccc(F)cc3)CC2)c1,-26.5%
12,CC(C)(C)NC(=O)N1CCC(CO)(Cc2ccccc2Cl)CC1,-4.82%
13,COc1cc(/C=N/O)ccc1OCc1ccc([N+](=O)[O-])cc1,-23.5%
14,COc1ccc(Cl)cc1NC(=O)CN1CCC(n2nnc3ccccc32)CC1,-10.4%
15,O=C(Nc1cccnc1)c1cc(-c2ccc(F)cc2)on1,10.9%
16,c1coc(CNc2ncnc3sc4c(c23)CCCCC4)c1,-39.4%
17,COc1cc(C(=O)NCC(c2ccco2)N2CCCC2)ccc1OCc1c(C)noc1C (stereo not shown),-21.1%
18,"NC(=O)C(CC(=O)O)NC(=O)[C@@H]1CCOc2c(I)cc([N+](=O)[O-])cc2C(=O)N[C@@H](CCC(=O)O)C(=O)N[C@@H](CO)C(=O)N1 (stereo partly shown) (ES[hSer(Ph(2-I,4-NO2,6-CO))][ξD]-NH2; lactam N-3)",-5.73%
19,CC(C)(C)C1CCC(=NOC(=O)c2ccc(F)cc2)CC1 (stereo not shown),15.7%
20,Cc1cc2nc(C)n(CCCNC(=O)Nc3ccc(F)cc3)c2cc1C,-49.9%
21,COc1ccc(-n2nc(C(=O)NCC(=O)NC3CCCCCC3)c3ccccc3c2=O)c(OC)c1,11.1%
22,Cc1ccccc1CC1CCN(CCCNC(=O)Nc2ccccc2)CC1,-68.5%

row,Compound,"hERG current change (%, negative = inhibition) at 10uM"
1,COc1ccc(N2CC(C(=O)Nc3nc4ccccc4s3)CC2=O)cc1 (stereo not shown),-48.9%
2,O=C(COC(=O)CNC(=O)c1ccccc1)NCCc1ccccc1,4.17%
3,O=C(CSc1ccc(-c2ccco2)nn1)Nc1ccccc1F,-43.4%
4,Cc1ccc2c(C(=O)CN3CCCC3)c(C)[nH]c2c1,-6.89%
5,Cc1ccsc1C1C(C#N)=C(N)OC2=C1C(=O)CC(C)(C)C2 (stereo not shown),-6.69%
6,O=C(CC1SC(=Nc2ccc3c(c2)OCCO3)NC1=O)Nc1ccc(F)cc1F (stereo not shown),8.62%
7,CCCCN(C)CCCNC(=O)C1CCC(CNS(=O)(=O)c2c(C)cc(C)cc2C)CC1 (stereo not shown),-77.3%
8,c1cncc(-c2ccnc3ncnn23)c1,-4.79%
9,Cl.O=C(CCCN1CCc2[nH]c3ccc(F)cc3c2C1)c1ccc(F)cc1,-70.4%
10,CCN(Cc1ccccc1)C1CCN(Cc2ccc(SC)cc2)CC1.O=C(O)C(=O)O,-69.3%
11,CC(C)(C)NC(=O)CCCSc1nc2ccccc2s1,-24.4%
12,COc1cccc(N2CCN(c3ccc4nnc(CCC(=O)N5CCC(C)CC5)n4n3)CC2)c1,-66.4%
13,COc1cc(-c2nc3c[n+](CC(=O)c4ccccc4)ccc3n2C)cc(OC)c1OC.[Br-],0.461%
14,Cc1cc(C)cc(OCC(=O)NCC2CCCO2)c1 (stereo not shown),-11.8%
15,Cc1ccc(-c2nc3ccccc3c(C(=O)NCc3cccs3)c2C)cc1,-5.33%
16,O=C(c1cc(COc2ccc(F)cc2Cl)on1)N1CCCCC1c1cccnc1 (stereo not shown),-41.8%
17,Cc1cccc(NS(=O)(=O)c2cccc(C(=O)N3CCN(c4ccccn4)CC3)c2)c1,-22.7%
18,O=C(CCCn1c(SCc2ccccc2F)nc2ccccc2c1=O)NCC1CCCO1 (stereo not shown),-14%
19,COC(=O)CSc1ccc2nnc(CCNS(=O)(=O)c3ccccc3)n2n1,24.3%
20,COC(=O)C(NC(=O)CCC(=O)N[C@@H](C(=O)OC)c1ccccc1)c1ccccc1 (stereo partly shown),9.88%
21,COc1ccc(NC(=O)c2ccc3ncsc3c2)c2ccccc12,4.56%
22,O=C(NCC1CCCO1)c1ccc(NC(=O)c2ccc([N+](=O)[O-])cc2)cc1 (stereo not shown),-2.58%
